Measured values from PubChem BioAssay (Tox21).
The source made the active and inactive calls. A call without a number means that no potency is given here. Calls follow the shape of the full dose curve.

target: Muscarinic acetylcholine receptor M1 (Homo sapiens) (UniProt P11229); test: Cholinergic receptor muscarinic 1 (CHRM1) small molecule agonists, cell-based qHTS assay (AID 1963589); conditions: CHRM1-CHO cells, agonist mode, calcium flux fluorescence; series mostly up to 76.8 µM; also: nearly all actives have a fitted effect of over 35% in size
Description: National Center for Advancing Translational Sciences [NCATS]
Division of Preclinical Innovation [DPI]
U.S. Environmental Protection Agency [EPA]
National Institutes of Environmental Health Sciences [NIEHS]
National Toxicology Program [NTP]
U.S. Food and Drug Administration [FDA]
The CHRM1 is a muscarinic receptor. This receptor plays a crucial role in learning and memory processes and has long been identified as a promising therapeutic target for the improvement of cognitive decline in Alzheimer's disease (AD). The CHRM1-CHO cell line stably expressing human muscarinic acetylcholine receptor M1 (CHRM1) can be used for screening agonists and antagonists of interactions between CHRM1 and its ligands. The CHRM1-CHO Calcium Flux Assay is a homogeneous fluorescence-based assay for detecting the intracellular calcium level using FDSS kinetic plate reader system.
CHRM1-CHO cells were dispensed at 1000 cells/3uL/well in 1536-well black-clear bottom plates using a Multidrop Dispenser. After the assay plates were incubated at a 37 C/5% CO2 incubator for 18 h, 3 uL of Dye Loading Buffer was transferred to the assay plate by a Flying Reagent Dispenser. The assay plates were incubated at 37 C for 1h. For agonist mode, 23 nL of compounds dissolved in DMSO, positive controls or DMSO only was transferred to the assay plate by a pin tool. […] Each test compound was measured at 15 concentrations in three independent runs.

Sequence of Muscarinic acetylcholine receptor M1 (Homo sapiens) (P11229 whole entry, looked up): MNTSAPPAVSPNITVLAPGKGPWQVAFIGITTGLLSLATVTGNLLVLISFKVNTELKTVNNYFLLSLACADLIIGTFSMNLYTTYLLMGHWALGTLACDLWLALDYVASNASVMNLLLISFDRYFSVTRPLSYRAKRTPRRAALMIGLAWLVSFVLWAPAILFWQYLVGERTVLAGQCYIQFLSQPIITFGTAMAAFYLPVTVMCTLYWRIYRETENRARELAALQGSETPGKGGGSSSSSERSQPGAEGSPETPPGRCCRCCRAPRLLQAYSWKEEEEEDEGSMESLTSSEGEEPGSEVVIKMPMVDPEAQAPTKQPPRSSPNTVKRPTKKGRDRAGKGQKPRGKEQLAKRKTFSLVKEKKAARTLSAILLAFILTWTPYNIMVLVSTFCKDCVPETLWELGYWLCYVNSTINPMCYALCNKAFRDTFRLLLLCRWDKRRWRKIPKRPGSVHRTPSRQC

Row | SMILES | Potency
1 | Cc1cc(=O)[nH]c(=S)[nH]1 | inactive
2 | C=C(C)C(=O)OCC(CC)(COC(=O)C(=C)C)COC(=O)C(=C)C | inactive
3 | NC(N)=O | inactive
4 | CC(=O)OCC(=O)[C@@]12N=C(C)O[C@@H]1C[C@H]1[C@@H]3CCC4=CC(=O)C=C[C@]4(C)[C@H]3[C@@H](O)C[C@@]12C | inactive
5 | COc1ccc(NC(C)=O)cc1N | inactive
6 | Nc1cc(Cl)c(N)c(Cl)c1 | inactive
7 | O=C(c1ccccc1)C(O)c1ccccc1 (stereo not given) | inactive
8 | C=C(C)C(=O)OCC(C)O (stereo not given) | inactive
9 | CCCC(O)C(CC)CO (stereo not given) | inactive
10 | C=CCOC(=O)CC(C)C | inactive
11 | C=CCNC(N)=S | inactive
12 | CC(=O)OC[C@H]1O[C@@](COC(C)=O)(O[C@H]2O[C@H](COC(C)=O)[C@@H](OC(C)=O)[C@H](OC(C)=O)[C@H]2OC(C)=O)[C@@H](OC(C)=O)[C@@H]1OC(C)=O | inactive
13 | O=C(Cl)c1cccc(C(=O)Cl)c1 | inactive
14 | Cc1cc(C(C)(C)C)c(O)c(C(C)(C)C)c1 | inactive
15 | CCCOC(=O)NCCCN(C)C | inactive
16 | CCCCCCCCOc1ccc(C(=O)c2ccccc2)c(O)c1 | inactive
17 | CCO[Si](CCCN)(OCC)OCC | inactive
18 | c1ccc(OCCOc2ccccc2)cc1 | inactive
19 | N[C@@H](Cc1cc(I)c(Oc2cc(I)c(O)c(I)c2)c(I)c1)C(=O)O | inactive
20 | CC(=O)Nc1ccc(C(=O)O)cc1 | inactive

Row | SMILES | Potency
21 | CC(C)(CO)COC(=O)C(C)(C)CO | inactive
22 | CC1=C(C)S(=O)(=O)CCS1(=O)=O | inactive
23 | COc1c(Cl)c(Cl)c(Cl)c(Cl)c1Cl | inactive
24 | COCCOCCOCCO | inactive
25 | O=S(=O)(O)c1ccc(O)cc1 | inactive
26 | C1CNCCN1 | inactive
27 | CC/C=C(\C(=O)N[C@@H]1C(=O)N2C(C(=O)OCOC(=O)C(C)(C)C)=C(COC(N)=O)CS[C@H]12)c1csc(N)n1 | inactive
28 | Cc1cccc2ccccc12 | inactive
29 | NCCOCCO | inactive
30 | C=C(C)CNCC | inactive
31 | Cc1ccc(N)c(S(=O)(=O)O)c1 | inactive
32 | O=c1cc[nH]c(=S)[nH]1 | inactive
33 | O=C(O)c1cc(C(=O)O)cc(S(=O)(=O)O)c1 | inactive
34 | C=Cc1cccc(C)c1 | inactive
35 | CCCN(CCC)C(=O)SCC | inactive
36 | C=CC[N+](C)(C)CC=C | inactive
37 | O=[N+]([O-])c1cc(C(F)(F)F)ccc1Cl | inactive
38 | Cc1cccc(C)c1O | inactive
39 | COCC(C)O (stereo not given) | inactive
40 | Nc1ccc(O)c(C(=O)O)c1 | inactive
